The full list was thinned out, with hits kept by preference.
Tb PYK inh: inhibitors of Trypanosoma brucei pyruvate kinase; Q57TT1; TbPYK enzyme, Kinase-Glo Plus ATP luminescence, 45 min; Potency, µM (highest dose often 76.8 µM), without a hit: at the top dose activity, negative = inhibition, hits mostly inhibitors; 410,000 compounds, 0.12% hits; AID 624173; further: potency means the concentration at half of the fitted maximal effect; on the % scale 0 is the no-effect control and ±100 the full control effect; nearly all actives have a fitted effect of over 50% in size
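Activity of T. brucei pyruvate kinase was followed by Kinase-Glo Plus luminescence after the enzyme reacted 45 min at room temperature with 130 uM ADP (final) and substrate. Test compounds were added before ADP at multiple concentrations.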
Giardia FBPA inh: blocks Giardia fructose-bisphosphate aldolase activity. A8B2U2. Potency, µM (top dose mostly 59.6 µM), for the others: at the highest dose activity, negative = inhibition, most hits filed as inhibitors. purified Giardia FBPA. 290,000 compounds, 0.71% hits; further: potency means the concentration at half of the fitted maximal effect; on the % scale 0 is the no-effect control and ±100 the full control effect; nearly all actives have a fitted effect of over 55% in size
Target sequence (A8B2U2 whole entry, looked up): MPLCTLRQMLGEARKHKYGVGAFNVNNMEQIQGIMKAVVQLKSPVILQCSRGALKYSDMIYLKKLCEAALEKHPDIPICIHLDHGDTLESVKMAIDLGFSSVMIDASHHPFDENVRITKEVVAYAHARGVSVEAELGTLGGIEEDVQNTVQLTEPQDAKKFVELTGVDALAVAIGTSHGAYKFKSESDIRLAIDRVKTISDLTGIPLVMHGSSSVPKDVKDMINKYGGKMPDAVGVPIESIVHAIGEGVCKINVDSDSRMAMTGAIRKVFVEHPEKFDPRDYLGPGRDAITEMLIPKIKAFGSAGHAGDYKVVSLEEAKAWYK
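Giardia FBPA (40 nM reagent) was preincubated 10 min at RT with compound (up to 57.5 uM final), then substrate plus GAPDH/TPI/NAD/arsenate coupling system with diaphorase/resazurin was added; resorufin fluorescence (525/598 nm) was read after 20 min.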
LmPK inh: LmPK (Leishmania mexicana) enzyme inhibition. AID 1721. purified LmPK, Kinase-Glo ATP luminescence, 1 h. 290,000 compounds, 0.37% hits. Q27686. Potency, µM (doses to about 57.5 µM), for the others: at the top dose activity change, negative = inhibition, most hits filed as inhibitors; further: potency means the concentration at half of the fitted maximal effect; on the % scale 0 is the no-effect control and ±100 the full control effect
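In 50 mM imidazole pH 7.2 with 7 mM MgCl2, LmPK (0.1 nM) turned over PEP (0.5 mM) and ADP (0.1 mM) for 1 h at room temperature. Luciferase read-out of ATP.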
Shiga inhibitor: Shiga toxin inhibition. AID 2315. Vero cells, Shiga toxin protein synthesis inhibition reporter. 290,000 compounds, 9.2% hits. inhibition, % at 38.7 µM; in the data active means inhibition mostly above about 28%, no sharp cut-off; inactive means mostly below about 43%; further: 0% is about no effect
RE007 growth inh: less growth of the S. pombe RE007 Vpr strain | S. pombe RE007 Vpr strain, BacTiter-Glo ATP luminescence, 24 h | Potency, µM (series often up to 92.2 µM), inactives show top-dose activity change, negative = less growth, hits mostly inhibitors | 360,000 compounds, 0.21% hits; active means well fitted falling curve with a large enough effect; inconclusive means small, poorly fitted or top-dose-only effect; inactive means no such curve, though single readings can be large or run the other way; further: potency means the concentration at half of the fitted maximal effect; on the % scale 0 is the no-effect control and ±100 the full control effect; nearly all actives have a fitted effect of over 50% in size
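Fission yeast RE007 carrying one integrated HIV-1 vpr copy, seeded at OD 0.01 in PMG+AL medium with 23 nL pinned compound. Grown 24 h at 30 degrees; viability read by BacTiter-Glo luminescence after 5 min.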
CHX counter: affects cycloheximide protein synthesis inhibition readout, counter-screen; cell reporter, cycloheximide protein synthesis inhibition counterscreen; max response, %; 300,000 compounds, 12% hits; in the data active means max response mostly above about 13%, no sharp cut-off; inactive means mostly below about 14%; further: read at 38.3 µM for the half of the compounds with a filed dose; 0% is about no effect
Numbers without * were called inactive; ? = inconclusive; . = no result shown; [ ] = dose if it differs, or a comment. Unless noted, the call rests on the fitted dose curve; in most records, active means well fitted curve in the direction sought with a large enough effect; inconclusive means small, poorly fitted or top-dose-only effect, or another doubt; inactive means no such curve, though single readings can be large; an effect the other way counts as inactive or inconclusive.

SMILES | Tb PYK inh | Giardia FBPA inh | LmPK inh | Shiga inhibitor | RE007 growth inh | CHX counter
O=[N+]([O-])c1ccc(-c2csc(N3CCc4ccccc4C3)n2)cc1 | 5% | 0% | 4% | -6 | -27% | -2
CCOC(=O)c1cnc2ccc(OC)cc2c1Nc1ccc2c(c1)OCCO2 | 0% | ? | 1% | 16 | -11% | 17
O=C(Cn1cc(C(F)(F)F)cc(Cl)c1=O)NCCc1ccc(Cl)cc1Cl | -1% | 4% | 2% | -3 | 4% | -4
COc1ccc(CN2CCSc3sccc3C2=O)cc1 | 4% | 7% | -6% | -2 | -25% | 0
CC(C)(C)n1ncc2c(=O)n(CC(=O)N3CCc4ccccc43)cnc21 | -4% | 1% | 1% | 69* | -11% | 12*
COc1cc2[nH]c(Cl)c([N+](=O)[O-])c2cc1OC | ? | 5µM* | 2% | -3 | 5% | -1
Cc1nc2cc(Oc3nc(NCCN(C)C)nc4ccsc34)ccc2s1 | -6% | . | . | . | 3%[18.4 µM] | .
CCN(CC)CCOC(=O)c1ccc(N/C=C(/C#N)c2nc(-c3ccc(OC)cc3)cs2)cc1 | -3% | -6% | -3% | 7 | 0% | -2
COc1cc(/C=N/NC(=O)c2ccc(COc3cc(C)ccc3C(C)C)cc2)cc(OC)c1O | -7% | -1% | 0% | 20* | 32% | 34*
O=CN1CCCN(Cc2nc(-c3cccc(Cl)c3)no2)CC1 | -6% | 1% | -2% | 24 | -2% | 28*
O=C(CNC(=O)[C@@H]1Cc2ccccc2CN1)Nc1ccc2c(c1)OCCO2 | 0% | -27% | 2% | 60* | -12% | 37*
Cc1[nH]n2c(=O)c3c(nc2c1-c1ccc(F)cc1)CCCC3 | 2% | -1% | 1% | 14 | 19% | 6
COc1ccc(C2CC2/C(=N/OC(=O)c2cccs2)c2ccccc2)cc1 (stereo unspecified) | 0% | -1% | 2% | 45 | 1% | 29*
CCOC(=O)CC(NC(=O)c1cc2cc(Br)cc(OC)c2oc1=O)c1ccc(OC)cc1 (stereo unspecified) | 10% | . | . | . | . | .
Cc1onc(-c2c(Cl)cccc2Cl)c1NC(=O)NNc1ccccn1 | 1% | -8% | -2% | 9 | 1% | 29*
O=C(Nc1cccnc1Cl)c1cc2ccccc2o1 | 3% | 9% | -12% | 66* | -15% | 38*
O=C(Nc1cccc([N+](=O)[O-])c1)c1ccc2ccccc2c1O | -2% | -9% | 4% | 38 | -14% | 37*
COc1ccc2oc(=O)c(C(=O)N3CCN(c4ccccc4)CC3)cc2c1 | -5% | -1% | 2% | 78 | 9% | 19*
Cc1nc(NC(=O)C2CCCC2)sc1Cc1ccc2c(c1)OCO2 | -18% | -4% | 3% | 52 | 8% | 22*
O=C(CSC1CCCCC1)Nc1ccccc1Br | -10% | 7% | -2% | 90* | -14% | 13*
COC(=O)Nc1ccc2c(c1)N(C(=O)CCN(C)C)c1ccccc1CC2 | 6% | -11% | 0% | 0 | 4% | -1
O=C(Nc1ccccc1N1CCCC1)c1cc2ccccc2o1 | 4% | 15% | -6% | 97* | ? | 52*
O=C(CSCc1cccc(F)c1)NCc1ccccc1 | -12% | 6% | 2% | 173* | 7% | 48*
O=C(COC(=O)c1ccccc1NCCO)NCCC1=CCCCC1 | 0% | . | . | . | 8% | .
Cc1ccc(C(=O)Nc2ccc3nc(C)sc3c2)s1 | -7% | -1% | 2% | 112* | 0% | 43*
O=C1CSC(c2cccs2)N1c1ccccc1 (stereo unspecified) | -9% | 0% | -6% | -6 | 6% | -1
COc1ccccc1/C=C/C(=O)NNC(=O)c1cccs1 | -7% | 15% | -2% | 71* | -3% | 26*
Cn1c(-c2ccsc2)c(-c2cccs2)c2cc(Br)ccc21 | -2% | . | . | . | -4% | .
CCOC(=O)c1cc(NC(=O)c2ccc(OC)cc2)c(=O)n2c1oc1ccc(Cl)cc12 | -3% | . | . | . | . | .
CC1(C(=O)Nc2ccc3c(c2)OCO3)CC1(Cl)Cl (stereo unspecified) | 0% | 7% | -11% | 29* | 17% | 16*
